Measurements as given in PubChem BioAssay (NCI).
Compounds without any hit were thinned out: in the full panel of roughly 79,000, 15% have a hit. Calls of active or inactive are those of the source. Rule as the data show it: active = growth inhibition above about 70%; inactive = the rest.

Experiments:
[1] = NCI Yeast Anticancer Drug Screen. Data for the rad52 strain (AID 147);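 also: 0% = growth of vehicle-treated control cultures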; conditions: S. cerevisiae rad52 mutant growth inhibition, hits give high values
Summary of the method: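 DNA repair-defective yeast; compound exposure; growth scored against vehicle controls.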

[2] = NCI Yeast Anticancer Drug Screen. Data for the wt1 strain (AID 149);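 also: 0% = growth of vehicle-treated wt1 cultures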; conditions: S. cerevisiae wt1 strain (SPY 50644) growth inhibition, hits give high values
Summary of the method: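 The wt1 strain was treated with compounds, and growth was compared with vehicle-treated cultures to give inhibition.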

[3] = NCI Yeast Anticancer Drug Screen. Data for the rad50EPP+ strain (AID 151);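 also: 0% = growth of vehicle-treated control cultures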; conditions: S. cerevisiae rad50 mutant strain, hits give high values
Summary of the method: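 rad50EPP+ yeast treated with test compounds. Readout: growth vs vehicle control.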

[4] = NCI Yeast Anticancer Drug Screen. Data for the mgt1 strain (AID 153); conditions: S. cerevisiae mgt1 mutant growth inhibition, hits give high values
Summary of the method: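 Growth inhibition relative to vehicle controls was scored for the mgt1 yeast strain after compound exposure.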

[5] = NCI Yeast Anticancer Drug Screen. Data for the mec2-1 strain (AID 157); conditions: S. cerevisiae mec2-1 strain, hits give high values
Summary of the method: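 Growth inhibition is read against vehicle-treated controls after compound exposure of the mec2-1 yeast strain, which is defective in DNA damage repair or cell cycle control.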

[6] = NCI Yeast Anticancer Drug Screen. Data for the rad14 strain (AID 159);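 also: 0% = growth of vehicle-treated control cultures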; conditions: S. cerevisiae rad14 strain growth inhibition, hits give high values
Summary of the method: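 Readout: yeast growth inhibition, referenced to vehicle-only cultures. Strain bears a defined alteration in DNA damage repair.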

[7] = NCI Yeast Anticancer Drug Screen. Data for the sgs1 mgt1 strain (AID 161);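 also: 0% = growth of cultures given vehicle only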; conditions: S. cerevisiae sgs1 mgt1 strain, hits give high values
Summary of the method: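 Compounds are added to genetically altered yeast, and growth is compared with cultures given vehicle alone to give percent inhibition.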

[8] = NCI Yeast Anticancer Drug Screen. Data for the CLN2oe strain (AID 163);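 also: 0% = growth of vehicle-only control cultures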; conditions: S. cerevisiae CLN2oe strain, hits give high values
Summary of the method: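 Compound-treated yeast; growth vs vehicle ctrl = % inhibition. Genetically altered strain (cell-cycle control).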

[9] = NCI Yeast Anticancer Drug Screen. Data for the cln2 rad14 strain (AID 165);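 also: 0% = growth equal to vehicle treated cultures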; conditions: S. cerevisiae cln2 rad14 strain, hits give high values
Summary of the method: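 Growth inhibition, relative to vehicle-treated controls, is the read-out. The test organism is a yeast strain with defined genetic alterations, cln2 rad14.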

[10] = NCI Yeast Anticancer Drug Screen. Data for the bub3 strain (AID 167); conditions: S. cerevisiae bub3 mutant strain, hits give high values
Summary of the method: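 Part of a panel of yeast mutants defective in DNA damage repair or cell cycle regulation. Each strain is grown with compound, and inhibition is calculated relative to solvent-treated cultures.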

[11] = NCI Yeast Anticancer Drug Screen. Data for the wt2 strain (AID 169);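 also: 0% = growth of vehicle-treated yeast cultures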; conditions: S. cerevisiae wt2 strain growth inhibition, hits give high values
Summary of the method: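 Compound exposure of yeast; growth compared with vehicle controls; inhibition reported.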

[12] = NCI Yeast Anticancer Drug Screen. Data for the mlh1 strain (AID 171);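 also: 0% = growth of vehicle-treated control cultures of the same strain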; conditions: S. cerevisiae mlh1 strain growth inhibition, hits give high values
Summary of the method: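 Compounds are applied to a genetically altered yeast strain, and its growth is compared with that of vehicle-treated cultures to give percent inhibition.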

[13] = NCI Yeast Anticancer Drug Screen. Data for the sgs1 strain (AID 173);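 also: 0% = growth of vehicle-only control cultures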; conditions: S. cerevisiae sgs1 mutant, hits give high values
Summary of the method: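 Compounds applied to genetically altered yeast; growth compared with vehicle-treated cultures to give % inhibition.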

[14] = NCI Yeast Anticancer Drug Screen. Data for the mlh1 rad18 strain (AID 175); conditions: S. cerevisiae mlh1 rad18 strain growth inhibition, hits give high values
Summary of the method: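 Cells of a genetically altered yeast strain, deficient in DNA damage repair, were treated with compound. Their growth was then compared with that of vehicle-treated cultures to give inhibition.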

[15] = NCI Yeast Anticancer Drug Screen. Data for the rad18 strain (AID 177); conditions: S. cerevisiae rad18 mutant growth inhibition, hits give high values
Summary of the method: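 Compounds are applied to a repair-deficient yeast strain, and growth is compared with that of vehicle-treated cultures to give percent inhibition.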

[16] = at 5.0 µM (retest, dose inferred, filed as 0.5)
[17] = at 50.0 µM (retest, dose inferred, filed as 5.0)

Measured: growth inhibition

COc1cccc2c1C(=O)c1c(O)c3c(c(O)c1C2=O)C[C@@](O)(C(C)=O)C[C@@H]3OC1CC(N)C(OC2CC(O)C(O)C(C)O2)C(C)O1 (stereo not given in full)
active: [9]; [17] 78%
inactive: [1]; at 1.2 µM 16% | [1]; at 3.7 µM 12% | [1]; at 11.0 µM 15% | [1]; at 33.0 µM 27% | [1]; at 100.0 µM 59% | [2]; at 1.2 µM -26% | [2]; at 3.7 µM -25% | [2]; at 11.0 µM -7% | [2]; at 33.0 µM -15% | [2]; at 100.0 µM -2% | [3]; at 1.2 µM 11% | [3]; at 3.7 µM 8% | [3]; at 11.0 µM 10% | [3]; at 33.0 µM 18% | [3]; at 100.0 µM 38% | [4]; at 1.2 µM -22% | [4]; at 3.7 µM -22% | [4]; at 11.0 µM -18% | [4]; at 33.0 µM -14% | [4]; at 100.0 µM -17% | [5]; at 1.2 µM -25% | [5]; at 3.7 µM -20% | [5]; [16] 5% | [5]; at 11.0 µM -24% | [5]; at 33.0 µM -17% | [5]; [17] 33% | [5]; at 50.0 µM 49.1% | [5]; at 100.0 µM -8% | [6]; at 1.2 µM -10% | [6]; at 3.7 µM -11% | [6]; at 11.0 µM -9% | [6]; at 33.0 µM -1% | [6]; at 100.0 µM 15% | [7]; [16] 14% | [7]; [17] 44% | [7]; at 50.0 µM 39.8% | [8]; at 1.2 µM -14% | [8]; at 3.7 µM -10% | [8]; at 11.0 µM -12% | [8]; at 33.0 µM -6% | [8]; at 100.0 µM 6% | [9]; [16] 19% | [9]; at 50.0 µM 57.8% | [10]; at 1.2 µM -30% | [10]; at 3.7 µM -26% | [10]; [16] 4% | [10]; at 11.0 µM -31% | [10]; at 33.0 µM -23% | [10]; [17] 37% | [10]; at 50.0 µM 42.4% | [10]; at 100.0 µM -6% | [11]; at 1.2 µM -57% | [11]; at 3.7 µM -65% | [11]; at 11.0 µM -54% | [11]; at 33.0 µM -28% | [11]; at 100.0 µM 2% | [12]; at 1.2 µM -25% | [12]; at 3.7 µM -15% | [12]; at 11.0 µM -17% | [12]; at 33.0 µM -6% | [12]; at 100.0 µM -3% | [13]; at 1.2 µM -2% | [13]; at 3.7 µM -4% | [13]; at 11.0 µM -11% | [13]; at 33.0 µM -8% | [13]; at 100.0 µM 0% | [14]; [16] 18% | [14]; [17] 48% | [14]; at 50.0 µM 51.3% | [15]; at 1.2 µM -8% | [15]; at 3.7 µM -17% | [15]; at 11.0 µM -32% | [15]; at 33.0 µM -21% | [15]; at 100.0 µM -2%

C[C@]12CCC3[C@@H](CC[C@@H]4c5nonc5CC[C@]34C)C1CCC2=O (stereo not given in full)
inactive: [1]; at 1.2 µM 13% | [1]; at 3.7 µM 22% | [1]; at 11.0 µM 52% | [2]; at 1.2 µM 0% | [2]; at 3.7 µM -1% | [2]; at 11.0 µM 8% | [2]; at 33.0 µM 38% | [2]; at 100.0 µM 65% | [3]; at 1.2 µM 4% | [3]; at 3.7 µM 7% | [3]; at 11.0 µM 16% | [3]; at 33.0 µM 29% | [3]; at 100.0 µM 24% | [4]; at 1.2 µM 20% | [4]; at 3.7 µM 29% | [4]; at 11.0 µM 52% | [5]; at 1.2 µM 6% | [5]; at 3.7 µM 3% | [5]; [16] 15% | [5]; at 11.0 µM 29% | [5]; at 33.0 µM 54% | [5]; [17] -11% | [5]; at 50.0 µM 47.6% | [6]; at 1.2 µM 40% | [6]; at 3.7 µM 40% | [6]; at 11.0 µM 55% | [7]; [16] 33% | [7]; [17] 69% | [9]; [16] 39% | [9]; [17] 54% | [9]; at 50.0 µM 67.7% | [10]; at 1.2 µM 16% | [10]; at 3.7 µM 19% | [10]; [16] -11% | [10]; at 11.0 µM 38% | [10]; at 33.0 µM 61% | [10]; [17] 59% | [11]; at 1.2 µM 3% | [11]; at 3.7 µM 2% | [11]; at 11.0 µM 32% | [12]; at 1.2 µM 8% | [12]; at 3.7 µM 11% | [12]; at 11.0 µM 29% | [14]; [16] 37% | [14]; [17] 63% | [15]; at 1.2 µM 24% | [15]; at 3.7 µM 22% | [15]; at 11.0 µM 50%
active: [1]; at 33.0 µM 82% | [1]; at 100.0 µM 85% | [4]; at 33.0 µM 84% | [4]; at 100.0 µM 90% | [5]; at 100.0 µM 79% | [6]; at 33.0 µM 87% | [6]; at 100.0 µM 90% | [7]; at 50.0 µM 87.6% | [10]; at 50.0 µM 78.2% | [10]; at 100.0 µM 72% | [11]; at 33.0 µM 83% | [11]; at 100.0 µM 83% | [12]; at 33.0 µM 80% | [12]; at 100.0 µM 86% | [14]; at 50.0 µM 80.8% | [15]; at 33.0 µM 78% | [15]; at 100.0 µM 83%
